Laboratory results as given in PubChem BioAssay (NCATS).
Records with an inconclusive call do not appear. Calls of active or inactive are those of the source. Calls follow the shape of the dose curve; as a rule, active = well fitted curve in the direction sought with a large enough effect; inconclusive = small, poorly fitted or top-dose-only effect, or another doubt; inactive = no such curve, though single readings can be large; an effect the other way counts as inactive or inconclusive.

Legend:
[1] = qHTS assay to identify small molecule inhibitors of chordoma cells - UCH-1 (AID 1259355); also: nearly all actives have a fitted effect of over 55% in size; also: potency is read from the fitted curve at half-maximal effect; series mostly up to about 46 µM
Summary of the method: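 Luminescent ATP read-out (CellTiter-Glo, 30min at room temperature) measured viability of UCH-1 cells exposed for 48hr to test drugs at 15 concentrations, co-dosed with a five-agent combination of auranofin, camptothecin, doxorubicin, rubitecan and topotecan.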

[2] = qHTS assay to identify small molecule inhibitors of chordoma cells - UCH-2 (AID 1259356); also: series mostly up to about 46 µM
[3] = P-glycoprotein substrates identified in KB-8-5-11 adenocarcinoma cell line, qHTS therapeutic library screen (AID 1346987); also: nearly all actives have a fitted effect of over 65% in size; also: potency is read from the fitted curve at half-maximal effect
Summary of the method: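 P-gp-mediated resistance screen: KB-8-5-11 cells treated 72 h with compounds in dose-response. CellTiter-Glo viability.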

[4] = NS1 protein of Zika virus - qHTS assay to identify small molecule inhibitors in human HEK 293 cells (AID 1347053); also: series mostly up to about 46 µM; nearly all actives have a fitted effect of over 55% in size
Summary of the method: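 Following 20 h seeding, HEK 293 cells took compound, then 1 h later ZIKV MR766 (MOI = 0.5). Incubation ran 24 h at 37 C before TR-FRET detection of NS1; a drop in signal indicates inhibition.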

[5] = qHTS of pediatric cancer cell lines to identify multiple opportunities for drug repurposing: Primary screen for TC32 cells (AID 1347089); also: nearly all actives have a fitted effect of over 60% in size
Summary of the method: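 TC32 cells, 500-1,000/well in growth medium, compound-treated 48 h at 37 °C; viability from CellTiter-Glo luminescence. Primary screen: MIPE 11-point (0.78 nM–46 µM final), NPC 8-point (0.59 nM–46 µM final); confirmatory at 11-point dilutions.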

[6] = qHTS of pediatric cancer cell lines to identify multiple opportunities for drug repurposing: Primary screen for DAOY cells (AID 1347090); also: series mostly up to about 46 µM; nearly all actives have a fitted effect of over 55% in size
Summary of the method: (§1)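 Eight- or eleven-point concentration series, 48 h treatment at 37 degrees C in growth media; readout CellTiter-Glo luminescence. Potency and efficacy were taken from the concentration-response curves.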

[7] = qHTS of pediatric cancer cell lines to identify multiple opportunities for drug repurposing: Primary screen for SJ-GBM2 cells (AID 1347091)
Summary of the method: as §1

[8] = qHTS of pediatric cancer cell lines to identify multiple opportunities for drug repurposing: Primary screen for A673 cells (AID 1347092); also: nearly all actives have a fitted effect of over 45% in size
Summary of the method: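 A673 cells (500-1,000 cells/well) were treated 48 hours at 37 degrees C with compounds at 11-point (0.78 nM to 46 µM) or 8-point (0.59 nM to 46 µM) dilutions. Viability read by CellTiter-Glo luminescence; concentration-response curves fitted.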

[9] = qHTS of pediatric cancer cell lines to identify multiple opportunities for drug repurposing: Primary screen for SK-N-MC cells (AID 1347093); also: series mostly up to about 46 µM
Summary of the method: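 Metabolically active cells were quantified by ATP-dependent luminescence (CellTiter-Glo, 15 min at room temperature) following 48 h treatment. Cells had been plated at 500-1,000 per well and settled for 5 h beforehand.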

[10] = qHTS of pediatric cancer cell lines to identify multiple opportunities for drug repurposing: Primary screen for BT-37 cells (AID 1347094); also: series mostly up to about 57 µM
Summary of the method: (§2)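 Cells plated at 500-1,000/well in growth medium, compounds added after 5 h. MIPE tested at 11 points (from 0.78 nM), NPC at 8 points (from 0.59 nM). CellTiter-Glo luminescence after 48 h; concentration-response curves from primary screen.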

[11] = qHTS of pediatric cancer cell lines to identify multiple opportunities for drug repurposing: Primary screen for NB-EBc1 cells (AID 1347095)
Summary of the method: as §2

[12] = qHTS of pediatric cancer cell lines to identify multiple opportunities for drug repurposing: Primary screen for U-2 OS cells (AID 1347096); also: nearly all actives have a fitted effect of over 50% in size
Summary of the method: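 Cells (500-1,000/well) in growth media were settled 5 h at 37 degrees C, then given compounds for 48 h. Viability was read as CellTiter-Glo luminescence. Primary runs used MIPE at 11 points (0.78 nM-46 µM) and NPC at 8 points (0.59 nM-46 µM); follow-ups used 11 points.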

[13] = P-glycoprotein substrates identified in KB-3-1 adenocarcinoma cell line, qHTS therapeutic library screen (AID 1346986); details: KB-3-1 parental cells viability, CellTiter-Glo, 72 h; also: nearly all actives have a fitted effect of over 60% in size
Summary of the method: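 KB-3-1 parental cells and P-gp-overexpressing KB-8-5-11 (colchicine omitted during assay) plated at 500 cells/well, dosed in dose-response, incubated 72 h at 37 degree C. CellTiter-Glo luminescence read; KB-8-5-11 also tested with tariquidar.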

Measured: Potency

CCc1ccc(C(=O)C(C)CN2CCCCC2)cc1 (stereo not given)
not listed: [12] | [13]
inactive: all other assays above

CCNC(=O)NCc1cccc(Cl)c1
not listed: [13]
inactive: all other assays above

COP(=O)(OC)OC(c1ccc(Cl)cc1)P(=O)(OC)OC (stereo not given)
not listed: [12] | [13]
inactive: all other assays above

COc1ccc(CCN(C)CCCN2CCc3cc(OC)c(OC)cc3CC2=O)cc1OC
not listed: [13]
inactive: all other assays above

COc1ccc(-c2cc(C(F)F)nn2-c2ccc(S(N)(=O)=O)cc2)cc1F
not listed: [13]
inactive: all other assays above

NS(=O)(=O)c1ccc(Cl)c(S(N)(=O)=O)c1
not listed: [13]
inactive: all other assays above

COc1cc(C(=S)N2CCOCC2)ccc1O
not listed: [12] | [13]
inactive: all other assays above

CCOC(=O)c1ccc(N)cc1
not listed: [12] | [13]
inactive: all other assays above

C#C[C@]1(O)CC[C@H]2[C@@H]3CCC4=Cc5oncc5C[C@]4(C)[C@H]3CC[C@@]21C
active: [3] 4.61 µM
inactive: [1] | [2] | [4] | [5] | [6]

CC(C(=O)O)c1cccc(Oc2ccccc2)c1 (stereo not given)
not listed: [13]
inactive: all other assays above

O[C@@H](c1cc(C(F)(F)F)nc2c(C(F)(F)F)cccc12)[C@H]1CCCCN1
active: [1] 35.5 µM
inactive: [2]

C[C@@H](O)[C@H]1C(=O)N2C(C(=O)O)=C([C@H]3CCCO3)S[C@H]12
not listed: [13]
inactive: all other assays above

Nc1ccc(S(=O)(=O)NCc2ccccc2)cc1
not listed: [12] | [13]
inactive: all other assays above

CC(=O)O[C@H]1C[C@@H]2CC[C@@H]3[C@H](CC[C@@]4(C)[C@H]3C[C@H]([N+]3(C)CCCCC3)[C@@H]4OC(C)=O)[C@@]2(C)C[C@@H]1N1CCCCC1
not listed: [11] | [12] | [13]
inactive: all other assays above

NCCNC(=O)c1ccc(Cl)cn1
not listed: [12] | [13]
inactive: all other assays above

Cc1ccccc1OCC(O)CO (stereo not given)
not listed: [13]
inactive: all other assays above

O=C(CCN1CCN2CCCC2C1)N1c2ccccc2Sc2ccc(Cl)cc21 (stereo not given)
not listed: [13]
inactive: all other assays above

NS(=O)(=O)c1cc2c(cc1Cl)NC(CC1CCCC1)NS2(=O)=O (stereo not given)
not listed: [13]
inactive: all other assays above

CCN(CC)CCNC(=O)COc1ccc(OC)cc1
not listed: [12] | [13]
inactive: all other assays above

CCCCN=C(N)N=C(N)N
not listed: [8] | [11] | [12]
inactive: all other assays above

Nc1ccc(S(=O)(=O)Nc2cnc3ccccc3n2)cc1
not listed: [13]
inactive: all other assays above
